# 14-3-3 Bad inh = inhibitors of 14-3-3 zeta/Bad binding, primary screen, biochemical, TR-FRET, bovine 14-3-3 zeta. 14-3-3 protein zeta/delta (Bos taurus), P63103. TR-FRET 14-3-3zeta/Dy647-pBad peptide displacement, 1 h. inhibition, % at 21.7 µM. 220,000 compounds, 0.71% hits;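 active = inhibition above about 70%, limit read from the data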
# Target sequence (P63103 whole entry, looked up): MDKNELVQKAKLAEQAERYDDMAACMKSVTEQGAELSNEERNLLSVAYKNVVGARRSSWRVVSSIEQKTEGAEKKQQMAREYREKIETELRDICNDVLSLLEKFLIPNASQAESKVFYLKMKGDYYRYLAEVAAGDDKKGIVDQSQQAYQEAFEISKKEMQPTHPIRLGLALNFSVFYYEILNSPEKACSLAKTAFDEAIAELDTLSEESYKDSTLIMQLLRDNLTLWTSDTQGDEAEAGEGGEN
# eIF4E-4G inh = eIF4E–eIF4G protein interaction inhibitors, primary screen, biochemical, uHTS, TR-FRET, eIF4GI fragment | 220,000 compounds, 0.37% hits | TR-FRET eIF4E-eIF4GI(517-606) binding, 2 h | inhibition, % at 21.7 µM | Eukaryotic translation initiation factor 4E (Mus musculus) + Eukaryotic translation …
# p47phox inh = p47phox/p22phox peptide binding inhibitors, primary screen, biochemical, uHTS, NADPH oxidase regulatory subunit. fluorescence polarization, 2 h. AID 1274, 2008. inhibition, % at 24.7 µM. Neutrophil cytosol factor 1 (Homo sapiens), P14598. 220,000 compounds, 0.53% hits
# UBC9 SUMO inh = inhibitors of in vitro SUMOylation cascade, primary screen, biochemical, HTRF, uHTS; inhibition, % at 35 µM; HTRF SUMOylation assay, SAE1/SAE2 + UBC9; AID 2006, 2009; SUMO-conjugating enzyme UBC9 (Homo sapiens), P63279; 290,000 compounds, 0.36% hits; in the data active = inhibition above about 50%, passing the limit was not always enough
# Target sequence (P63279 whole entry, looked up): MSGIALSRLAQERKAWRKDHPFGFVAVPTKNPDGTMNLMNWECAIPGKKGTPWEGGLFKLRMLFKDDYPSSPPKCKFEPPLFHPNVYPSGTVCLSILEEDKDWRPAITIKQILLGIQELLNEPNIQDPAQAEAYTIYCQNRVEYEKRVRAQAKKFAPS
# Numbers stand for hits; 0 = inactive; ? = inconclusive; - = not tested or not shown; [ ] = dose if it differs, or a comment. This is a sample that favours compounds with a hit; in the whole collection about 1.3% have one here.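 Rule for the calls, unless noted: active = inhibition above about 30% (limit read from the data); inactive = the rest.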
SMILES,14-3-3 Bad inh,eIF4E-4G inh,p47phox inh,UBC9 SUMO inh
Cc1ccc(CCCOC(=O)CN2CCCCC2)cc1,0,0,0,0
COc1ccc(C(=O)NCc2nnc(SCC(=O)NO)n2Cc2ccccc2)cc1,0,0,0,0
CC(C)Cc1nnc(NC(=O)CCNC(=O)c2ccco2)s1,-,-,-,0
COc1ccccc1NC(=O)N1CCCC1C(=O)Nc1nnc(C(C)C)s1 (configuration not stated),78[fluorescence artefact?],0,0,0
O=[N+]([O-])c1ccc(Nc2ccccc2)c2nonc12,-,-,-,0
O=C1C=C(NCCN2CCOCC2)C(=O)c2cnccc21,0,0,0,84
O=C(NC(=S)Nc1ccc2oc(-c3cccnc3)nc2c1)c1cccc(Cl)c1,81,0,0,0
Cc1ccc(-c2nnc(CCC(=O)NCc3csc(C)n3)o2)s1,0,0,0,0
CCOc1ccccc1Oc1c(C)oc2cc(OC(=O)c3ccco3)ccc2c1=O,0,0,0,0
CCc1ccccc1N1CSC2=C(C#N)C(c3cc(OC)c(OC)cc3OC)CC(=O)N2C1 (configuration not stated),0,0,31,0
O=C1c2ccccc2C(=O)C1(CO)c1ccc(OC(F)F)cc1,-,-,-,0
CCOC(=O)Cn1c(=O)oc2cc(S(=O)(=O)NCCC(C)C)ccc21,0,0,0,0
COC(=S)N/C(=N\S(=O)(=O)c1ccc(Cl)cc1)c1ccccc1,-,-,-,0
CN1C2=CC=CC=CC2=[N+](C)C12C([N+](=O)[O-])=CC(=[N+]([O-])[O-])C=C2[N+](=O)[O-] (configuration not stated),0,0,61,0
COc1cc(NC2c3ncccc3C(=O)N2Cc2ccco2)cc(OC)c1 (configuration not stated),82,0,0,0
CCOc1cccc(NC(=O)C2CC(=O)N(c3ccc(F)cc3)C2)c1 (configuration not stated),0,0,0,0
Cc1cccc(NC(=S)N2CCN(S(=O)(=O)c3cccc(F)c3)CC2)c1,0,0,0,0
COc1ccc(-c2csc(NC(=O)c3ccccc3F)c2C(=O)O)cc1,-,-,-,0
CCSc1nnc(-c2ccccc2NC(=O)CC)c(=O)[nH]1,0,0,0,0
O=C(COC(=O)CNC(=O)c1ccccc1)Nc1ccc(S(=O)(=O)N2CCCC2)cc1,0,0,0,0
O=C(Cc1ccccc1)NNS(=O)(=O)c1ccc(F)cc1,0,0,0,0
C(=N\n1cnnc1)/c1ccc(N2CCOCC2)s1,0,0,43,0
O=C1ON=C(c2ccccc2)/C1=C/c1ccc(-c2ccccc2[N+](=O)[O-])o1,0,0,142,0
O=C(Nc1cccc(-c2nc3cccnc3s2)c1)C1c2ccccc2Oc2ccccc21,91,34,0,0
CCN(C(=O)c1cccs1)c1nnc(-c2ccncc2)s1,0,0,0,0
SMILES,14-3-3 Bad inh,eIF4E-4G inh,p47phox inh,UBC9 SUMO inh
CCCOc1cc(CN2CCCCC2)cc(C(C)=O)c1,0,0,0,0
Cc1ccc(NC2=C/C(=N\S(=O)(=O)c3cccs3)c3ccccc3C2=O)c(C)c1,0,0,0,0
Cc1cccc(NC(=O)CN2C(=O)S/C(=C\c3cccn3-c3cccc(C(=O)O)c3)C2=O)c1,0,0,0,0
Cc1oc(-c2ccc(Cl)cc2)nc1CN1CCC(C(=O)N2CCc3ccccc3C2)CC1,0,0,45,0
CC1CCN(CCC(=O)Nc2ccc3c(c2)OCCO3)CC1,0,0,0,0
COc1cc(C(=O)Nc2ccc(C)cc2)c(-n2cnnn2)cc1OC,0,0,0,0
O=C(COC(=O)c1ccc(Cl)cc1O)NCCN1C(=O)CSC1=O,96.9,0,0,0
O=C(CSc1nc(-c2ccc(F)cc2)nc2c1Cc1ccccc1O2)Nc1ccc(C(=O)O)cc1,96.8,62.1,0,?
Cc1ccc(SC(C)C(=O)Nc2cccc(N(C)S(C)(=O)=O)c2)cc1 (configuration not stated),75.4,0,0,0
CCOC(=O)C(O)(CC(=O)c1ccc(Cl)cc1)C(=O)OCC,0,0,0,0
CCN(CC)C(=O)c1ccc(/C=C/c2c[nH]c3ccccc23)[n+](C)c1,0,0,0,0
CCN1C(=O)/C(=C\c2cn(-c3ccccc3)nc2-c2cccnc2)SC1=S,78,0,0,0
C/C=C/c1ccc(OCCOc2cc(C=O)ccc2OC)c(OC)c1,0,0,0,0
Cc1ccc(N=c2ssnc2Cl)cc1,0,72.0[fluorescence artefact?],0,0
CN(Cc1ccccc1)S(=O)(=O)c1cccc(C(=O)O)c1,0,0,0,0
CN1CCS/C1=C/C=C1\SC(=S)N(CC(=O)O)C1=O,0,0,0,0
COc1ccc(OC)c(-c2csc(NC(=O)Cn3[nH]c(=O)c4ccccc4c3=O)n2)c1,0,42.1,0,0
Cc1ccc2nc(-c3ccc(NC(=O)CN4C(=O)c5ccccc5C4=O)cc3)sc2c1,0,0,0,0
CC(C)c1cccc(C(C)C)c1NC(=O)Cn1c(=O)cnc2ccccc21,0,0,0,0
COC(=O)c1ccc(NC(CC(C)C)C(=O)OC)c([N+](=O)[O-])c1 (configuration not stated),0,0,0,0
CCCc1nc(SCC(=O)NNC(=O)c2ccc(OC)cc2)c2ccccc2n1,97.7,0,0,0
Cc1ccc(NC(=O)CN2C(=O)N/C(=C/c3cccn3-c3ccc(C(=O)O)cc3)C2=O)cc1,0,34,0,-
COc1cc2c(C)nc3onc(-c4ccccc4)c3c2cc1OC,0,0,0,0
COc1cc(-c2nc3ccc4ccccc4c3c3c2CCC3)cc(OC)c1OC,71.5,0,0,0
CCN1CCc2c(sc(NC(=S)NC(=O)c3ccccc3)c2C#N)C1,79,0,0,0
SMILES,14-3-3 Bad inh,eIF4E-4G inh,p47phox inh,UBC9 SUMO inh
COc1ccccc1NS(=O)(=O)c1ccc(Cl)c(NC(=S)NC(=O)C2CCCC2)c1,0,0,0,0
COc1ccc(CCn2c(N)c(C(=O)NCc3ccco3)c3nc4ccccc4nc32)cc1OC,0,0,0,0
Cc1ccc(NC(=O)CN2C(=O)S/C(=C\c3cccn3-c3cccc(C(=O)O)c3)C2=O)c(C)c1,0,0,0,83
COCCN(C(=O)Cc1cccs1)c1nnc(-c2ccncc2)s1,82.1,0,0,0
Cn1c(-c2ccc(F)cc2)cnc1NCc1ccc(C#N)cc1,0,0,0,0
CCN1/C(=C/c2ccc3ccccc3[n+]2CCCS(=O)(=O)[O-])C=Cc2cc(C)ccc21,-,-,-,0
COc1cccc(OC)c1OCC(O)CN1CCN(c2ccccc2)CC1 (configuration not stated),71.9,0,0,0
CCOC(=O)Cn1c(=O)oc2cc(S(=O)(=O)NCCc3ccc(OCC)c(OCC)c3)ccc21,0,0,102.9,0
O=S(=O)(Nc1ccc2cn[nH]c2c1)c1ccc(Cl)cc1,-,-,-,0
O=c1[nH]cc(COCC(F)CCl)c(=O)[nH]1 (configuration not stated),0,96.8,0,0
O=S(=O)(Nc1ccc2cn[nH]c2c1)c1ccc(Cl)s1,85.0,0,0,0
CCOC(=O)c1sc(N)c(C(N)=O)c1C,0,0,30.1,0
O=C(O)C1CCN(c2ccc(S(=O)(=O)N3CCOCC3)cc2[N+](=O)[O-])CC1,89,0,69,0
COc1ccc(CCNC(=O)COC(=O)c2cnccn2)cc1,0,0,0,0

# Screening results deposited in PubChem by several laboratories.
